Where “and” joins values, the source holds several entries; their conditions need not be identical. Equal values may be shown once. Inconclusive results are not listed. The source holds several records for some structures; these can differ, active in one and inactive in another. Calls of active or inactive are those of the source. The calls were made as follows, unless noted: active = hit-call score of the fitted dose curve at least 0.9, where 1 is the maximum; inconclusive = response in the unintended direction; inactive = score below 0.9.
Columns and labels:
SERPINA7 (gene 6906) = assay: CCTE_GLTED_hTBG: CCTE's human Thyroxine-binding Globulin (TBG) Inhibition Assay, Great Lakes Toxicology and Ecology Division (GLTED) Lab (AID 2284343);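 also: active chemicals lower fluorescence versus DMSO baseline by displacing probe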
How it was run: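 Cell-free displacement of the fluorescent probe ANSA from human thyroxine-binding globulin after 2 h exposure. Read-out at ex 380/em 475 nm; DMSO baseline.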

[1] = VALA_TUBHUV_Agonist_TubuleLength: VALA Sciences human Umbilical Vein Endothelial Tubule Formation (TUBHUV) Agonism Assay (AID 2284337)
How it was run: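 Tubule length quantified by CD31 immunofluorescence imaging after fixation. HUVEC-HDF co-cultures (1:3) pre-grown 3 days with 10 ng/ml VEGF, then dosed 3 days in VEGF medium; 0.1 % DMSO vehicle baseline.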

[2] = VALA_TUBIPS_Agonist_CellCount: Viability Assessment in the VALA Sciences human iPS-derived Endothelial Tubule Formation (TUBIPS) Agonism Assay (AID 2284338)
Protocol: VALA_TUBIPS_Agonist is a cell-based, multiplexed assay that uses human iPS-derived endothelial cells (iPSC). Measurements were taken 72 hours after chemical dosing in a 96-well plate.VALA_TUBIPS_Agonist_CellCount is the one of two assay components measured from the VALA_TUBIPS_Agonist assay. It is designed to make measurements of viability, a form of viability reporter, as detected with fluorescence intensity signals by HCS Fluorescent Imaging technology. Data from the assay component VALA_TUBIPS_Agonist_CellCount was analyzed at the endpoint, VALA_TUBIPS_Agonist_CellCount, in the positive analysis fitting direction relative to DMSO as the negative control and baseline of activity. Using a type of viability reporter, loss-of-signal activity can be used to understand viability. To generalize the intended target to other relatable targets, this assay endpoint is annotated to the cell cycle intended target family, where the subfamily is cell count.
This HUVEC-HDF assay was designed to detect chemical suppression of tubulogenesis, i.e. antagonism. To measure tubulogenesis antagonism, HUVEC cells were co-cultured with HDF cells at a 1:3 ratio for 3-days in 10 ng/ml VEGF (i.e., favorable conditions with growth factors), then changed to assay medium containing 10 ng/ml VEGF and ToxCast compounds for an additional 3-day period. […]

[3] = system: SRY-box transcription factor 17 (SOX17) Protein Expression, Deisenroth Lab, SOX17 (gene 64321); assay: CCTE_Deisenroth_DEVTOX-GLR_legacy_Sox17: (Legacy) CCTE's DevTox GLR-Endo Assay Evaluation of SRY-box transcription factor 17 (SOX17) Protein Expression, Deisenroth Lab (AID 2284341; active = hit-call score of the fitted dose curve at least 0.9, where 1 is the maximum; inactive = score below 0.9); settings: actives raise or lower the signal
How it was run: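 RUES2-GLR human pluripotent cells differentiated toward endoderm for 48 h, dosed twice at 24 h intervals (1 nM–200 uM, 10 points). Imaging gives % SOX17+ cells (intensity >5x BMAD above pluripotent control median); bidirectional fit versus 0.2% DMSO.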

[4] = system: SRY-box transcription factor 2 (SOX2) Protein Expression, Deisenroth Lab, SOX2 (gene 6657); assay: CCTE_Deisenroth_DEVTOX-GLR_legacy_Sox2: (Legacy) CCTE's DevTox GLR-Endo Assay Evaluation of SRY-box transcription factor 2 (SOX2) Protein Expression, Deisenroth Lab (AID 2284346; active = hit-call score of the fitted dose curve at least 0.9, where 1 is the maximum; inactive = score below 0.9)
Protocol: CCTE_Deisenroth_DEVTOX-GLR_legacy assay is a cell-based, multiplex-readout assay that uses RUES2-GLR, a human pluripotent cell line, with measurements taken at 48 hours after chemical dosing in a 384-well microplateCCTE_Deisenroth_DEVTOX-GLR_legacy_Sox2 is one of 4 assay components calculated from the CCTE_Deisenroth_DEVTOX-GLR_legacy assay that measures an increase in the percentage of cells in an ectodermal or pluripotent state. It is designed to make measurements of inducible reporter a form of fluorescent protein induction as detected with optical fluorescence microscopy. Percentage Sox2+ cells are determined by calculating the number of Sox2+ cells divided by cell count. A cell is Sox2+ if the cell Sox2 mean intensity is 5x BMAD above the directed endoderm control median cell Sox2 mean. The assay endpoint was analyzed with bidirectional fitting with the 0.2% DMSO control median percent Sox2 in the CCTE_Deisenroth_DEVTOX-GLR_Endo assay subtracted.Data from the assay component CCTE_Deisenroth_DEVTOX-GLR_legacy_Sox2 was analyzed into 1 assay endpoint. This assay endpoint, CCTE_Deisenroth_DEVTOX-GLR_legacy_Sox2, was analyzed in the positive analysis fitting direction relative to DMSO as the negative control and baseline activity. Using a type of inducible reporter, gain-of-signal activity can be used to understand changes in gene expression. Furthermore, this assay endpoint can be referred to as a secondary readout, because this assay has produced multiple assay endpoints where this one serves as a measure of pluripotency or ectoderm differentiation. To generalize the intended target to other relatable targets, this assay endpoint is annotated to the transcription factor intended target family, where the subfamily is SRY-related HMG-box.
All assay protocols are aligned to the DevTox GLR-Endo assay workflow. […] Cell identification and mean biomarker fluorescence intensities are calculated with image analysis software to determine the total cell counts for viability assessment and the biomarker expression frequency for each lineage-dependent assay. […]

[5] = CCTE_Mundy_HCI_iCellGluta_NOG_NeuronCount: CCTE's Neurite Outgrowth Assay in iCellGluta cells for Neuron Count, Mundy Lab (AID 2284340);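 also: cells fixed about 48 h after compound addition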
How it was run: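 Neuron count read by automated high-content imaging of Hoechst 33342 and betaIII-tubulin/Alexa Fluor-488 labelling in human iPSC glutamatergic neurons. Activity fitted relative to DMSO.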

[6] = CCTE_Mundy_HCI_iCellGluta_NOG_NeuriteCount: CCTE's Neurite Outgrowth Assay in iCellGluta cells for Neurite Count, Mundy Lab (AID 2284342);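 also: chemical exposure about 48 hours starting 2 hours after plating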
[7] = CCTE_Deisenroth_H295R-HTRF_384WELL_ESTRADIOL: CCTE's H295R-HTRF Assay Evaluation of Estradiol Concentration, Deisenroth Lab (AID 2284361; active = hit-call score of the fitted dose curve at least 0.9, where 1 is the maximum; inactive = score below 0.9); settings: actives raise or lower the signal
How it was run: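 Estradiol secreted into medium by H295R adrenocortical cells, quantified by HTRF after 48 h dosing over a nine-point 0.001 - 100 uM final range; gain or loss versus DMSO. Parallel ATP-luminescence viability readout; n=5 experiments.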

[8] = CCTE_Deisenroth_H295R-HTRF_384WELL_TESTOSTERONE: CCTE's H295R-HTRF Assay Evaluation of Testosterone Concentration, Deisenroth Lab (AID 2284373; active = hit-call score of the fitted dose curve at least 0.9, where 1 is the maximum; inactive = score below 0.9); settings: actives raise or lower the signal
How it was run: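 Secreted testosterone was quantified by HTRF immunoassay of medium from human adrenocortical H295R cells after 48 h chemical exposure at 0.001–100 uM final. Gain or loss was fitted against DMSO. ATP-based viability was read on matched wells, five experimental replicates.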

[9] = CCTE_Deisenroth_H295R-HTRF_384WELL_CTOX: Cytotoxicity Assessment in CCTE's H295R-HTRF Assay, Deisenroth Lab (AID 2284380)
How it was run: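 Luminescent ATP viability readout (CellTiter-Glo 2.0), multiplexed on plates used for hormone sampling, after 48 h chemical exposure. Human H295R cells; final concentrations 0.001–100 uM in nine steps, technical triplicates, five experiments; DMSO baseline.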

ClC1=C(Cl)C(Cl)(Cl)C(Cl)=C1Cl
AC50 (SERPINA7 (gene 6906)): 23.9 µM (active)

CCCCCCCCCCCCc1ccccc1S(=O)(=O)O
AC50 [1]: 15.6 µM (active) | AC50 [2]: 1.5 µM (active) | AC50 (SERPINA7 (gene 6906)): 4.89 µM (active)

C[C@@H]1C[C@H]2[C@@H]3CCC4=CC(=O)C=C[C@]4(C)[C@@]3(F)[C@@H](O)C[C@]2(C)[C@@]1(O)C(=O)COP(=O)(O)O
outcome [3]: inactive | outcome [4]: inactive

CC1=C(/C=C/C(C)=C/C=C/C(C)=C/C(=O)O)C(C)(C)CCC1
AC50 [3]: 0.109 µM (active) | AC50 [4]: 82.8 µM (active)

O=[N+]([O-])c1ccc(O)cc1
AC50 (SERPINA7 (gene 6906)): 33.3 µM (active) and 47.2 µM (active)

NC(=O)N1C(=O)C(C(=O)c2cc(Cl)cs2)c2cc(F)c(Cl)cc21 (stereo not drawn)
AC50 (SERPINA7 (gene 6906)): 7.27 µM (active)

CC#C[C@]1(O)CC[C@H]2[C@@H]3CCC4=CC(=O)CCC4=C3[C@@H](c3ccc(N(C)C)cc3)C[C@@]21C
AC50 [5]: 27.3 µM (active) | outcome [5]: inactive | AC50 [6]: 58.9 µM (active) | outcome [6]: inactive | outcome [7]: inactive | outcome [8]: inactive | outcome [9]: inactive

OCCC(F)(F)C(F)(F)C(F)(F)C(F)(F)C(F)(F)C(F)(F)F
outcome [5]: inactive | outcome [6]: inactive

O=C(O)c1ccccc1C(c1ccc(O)cc1)c1ccc(O)cc1
AC50 (SERPINA7 (gene 6906)): 49.9 µM (active)

CC(C)(C)CC(C)(C)c1ccc(O)c(-n2nc3ccccc3n2)c1
AC50 (SERPINA7 (gene 6906)): 16.3 µM (active)

COc1ccc([N+](=O)[O-])cc1N
AC50 (SERPINA7 (gene 6906)): 50 µM (active)

CC[C@H](C)[C@@H](C(=O)O)n1sc2ccccc2c1=O
AC50 (SERPINA7 (gene 6906)): 18.2 µM (active)

O=C(O)Cc1cc(I)c(Oc2cc(I)c(O)c(I)c2)c(I)c1
outcome [1]: inactive | outcome [2]: inactive | AC50 (SERPINA7 (gene 6906)): 0.0197 µM (active)

OCCC(F)(F)C(F)(F)C(F)(F)C(F)(F)C(F)(F)C(F)(F)C(F)(F)C(F)(F)F
outcome [6]: inactive

C=C(C)C(=O)OCCC(F)(F)C(F)(F)C(F)(F)C(F)(F)C(F)(F)C(F)(F)F
outcome [5]: inactive | outcome [6]: inactive

CC[C@H](c1ccc(O)cc1)[C@@H](CC)c1ccc(O)cc1
AC50 (SERPINA7 (gene 6906)): 8.97 µM (active)

Cc1cc(C)c(O)c(C)c1
outcome (SERPINA7 (gene 6906)): inactive

CC(O)CO (stereo not drawn)
outcome [3]: inactive | outcome [4]: inactive
